# Results published in publication PMC7862700, “An all-to-all approach to the identification of sequence-specific readers for epigenetic DNA modifications on cytosine”.
# Key:
# Assay in all cases: DAPPL (digital affinity profiling via proximity ligation, sequencing); 10 mM Tris-HCl pH 7.5, 50 mM NaCl, 1 mM DTT, 4% glycerol, room temperature, 30 min; GST-TFs on glutathione beads, 16-mer random dsDNA library, 0.1% formaldehyde crosslink after washing; high values mean tight binding
# [1] = target: T1, FEV (Homo sapiens, UniProt Q99581 1-238); conditions: protein: recombinant; tags: N-terminal GST; dsDNA, one strand shown
# T1 sequence: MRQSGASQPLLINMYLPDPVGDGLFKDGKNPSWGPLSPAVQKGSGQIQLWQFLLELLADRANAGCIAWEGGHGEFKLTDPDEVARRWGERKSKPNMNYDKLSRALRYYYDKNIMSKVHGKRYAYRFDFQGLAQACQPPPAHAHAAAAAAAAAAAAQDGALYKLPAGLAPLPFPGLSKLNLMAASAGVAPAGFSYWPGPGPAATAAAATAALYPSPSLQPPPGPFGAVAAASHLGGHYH
# Method in brief: (§1)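 A tag-only sample was pooled with DNA-barcoded human transcription factors that had been expressed in yeast as GST fusions and captured on glutathione beads. The pools were incubated for 30 min at room temperature with 200 nmole of a random double-stranded 16-mer DNA library in Tris/NaCl/DTT/glycerol buffer, then washed, crosslinked with 0.1% formaldehyde, proximity-ligated (BsaI/T4 ligase, 1 h, 37 °C), PCR-amplified and sequenced on an Illumina NextSeq500. Binding signal is each hexamer's read frequency for a factor divided by its frequency for the tag-only sample.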
# [2] = target: ETV5 (Homo sapiens, UniProt P41161 1-510); conditions: protein: recombinant; tags: N-terminal GST; dsDNA, one strand shown
# Method in brief: as §1
# [3] = target: HSF1 (Homo sapiens, UniProt Q00613 1-529); conditions: protein: recombinant; tags: N-terminal GST; chain copies: 3; dsDNA, one strand shown
# Method in brief: as §1
# [4] = target: T2, SPIC (Homo sapiens, UniProt Q8N5J4 1-248); conditions: protein: recombinant; tags: N-terminal GST; dsDNA, one strand shown
# T2 sequence: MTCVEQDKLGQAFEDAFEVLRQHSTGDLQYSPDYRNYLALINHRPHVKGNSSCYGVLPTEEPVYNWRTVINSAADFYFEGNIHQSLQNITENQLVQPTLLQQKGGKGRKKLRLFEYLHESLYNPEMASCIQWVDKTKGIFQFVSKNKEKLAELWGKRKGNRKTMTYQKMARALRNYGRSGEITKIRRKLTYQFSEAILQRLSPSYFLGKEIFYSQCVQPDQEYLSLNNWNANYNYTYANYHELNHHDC
# Method in brief: as §1
# [5] = target: ELF4 (Homo sapiens, UniProt Q99607 1-663); conditions: protein: recombinant; tags: N-terminal GST; dsDNA, one strand shown
# Method in brief: as §1
# [6] = target: T3, ELK4 (Homo sapiens, UniProt P28324-2 1-405); conditions: protein: recombinant; tags: N-terminal GST; dsDNA, one strand shown
# T3 sequence: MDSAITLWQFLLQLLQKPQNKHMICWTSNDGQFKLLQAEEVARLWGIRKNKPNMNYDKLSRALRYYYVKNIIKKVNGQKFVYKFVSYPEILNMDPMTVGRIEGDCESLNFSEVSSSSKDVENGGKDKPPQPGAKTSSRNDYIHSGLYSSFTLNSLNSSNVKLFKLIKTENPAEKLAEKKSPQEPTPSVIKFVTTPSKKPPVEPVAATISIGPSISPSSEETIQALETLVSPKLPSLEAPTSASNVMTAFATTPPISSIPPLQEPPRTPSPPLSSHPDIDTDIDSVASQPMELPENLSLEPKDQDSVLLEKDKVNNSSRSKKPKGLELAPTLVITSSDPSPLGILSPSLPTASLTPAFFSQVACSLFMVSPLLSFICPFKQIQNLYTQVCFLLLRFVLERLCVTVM
# Method in brief: as §1
# [7] = target: T4, ETV2 (Homo sapiens, UniProt O00321 1-342); conditions: protein: recombinant; tags: N-terminal GST; dsDNA, one strand shown
# T4 sequence: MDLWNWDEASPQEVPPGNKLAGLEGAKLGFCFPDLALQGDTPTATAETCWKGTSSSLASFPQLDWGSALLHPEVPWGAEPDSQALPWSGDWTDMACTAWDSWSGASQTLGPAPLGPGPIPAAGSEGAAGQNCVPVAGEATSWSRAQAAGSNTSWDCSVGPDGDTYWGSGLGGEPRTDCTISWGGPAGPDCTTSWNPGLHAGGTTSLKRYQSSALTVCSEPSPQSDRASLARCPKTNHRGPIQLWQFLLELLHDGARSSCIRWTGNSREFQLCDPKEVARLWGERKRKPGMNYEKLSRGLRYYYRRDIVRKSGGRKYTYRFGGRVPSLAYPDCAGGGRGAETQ
# Method in brief: as §1
# [8] = target: T5, ELF3 (Homo sapiens, UniProt P78545 1-371); conditions: protein: recombinant; tags: N-terminal GST; dsDNA, one strand shown
# T5 sequence: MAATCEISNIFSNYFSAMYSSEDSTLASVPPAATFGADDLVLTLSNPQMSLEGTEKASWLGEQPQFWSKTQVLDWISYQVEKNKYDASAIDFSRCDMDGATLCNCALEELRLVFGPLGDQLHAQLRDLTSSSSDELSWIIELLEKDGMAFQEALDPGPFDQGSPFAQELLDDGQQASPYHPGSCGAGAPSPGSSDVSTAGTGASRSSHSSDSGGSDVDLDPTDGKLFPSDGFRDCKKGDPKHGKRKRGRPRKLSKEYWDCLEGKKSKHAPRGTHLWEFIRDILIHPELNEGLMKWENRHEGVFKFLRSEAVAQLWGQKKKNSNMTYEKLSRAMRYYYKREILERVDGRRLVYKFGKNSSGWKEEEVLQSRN
# Method in brief: as §1
# [9] = target: CRX (Homo sapiens, UniProt O43186 1-299); conditions: protein: recombinant; tags: N-terminal GST; dsDNA, one strand shown
# Method in brief: as §1
# [10] = target: ETV1 (Homo sapiens, UniProt P50549 1-477); conditions: protein: recombinant; tags: N-terminal GST; dsDNA, one strand shown
# Method in brief: as §1
# CRX, sequence (O43186 whole entry): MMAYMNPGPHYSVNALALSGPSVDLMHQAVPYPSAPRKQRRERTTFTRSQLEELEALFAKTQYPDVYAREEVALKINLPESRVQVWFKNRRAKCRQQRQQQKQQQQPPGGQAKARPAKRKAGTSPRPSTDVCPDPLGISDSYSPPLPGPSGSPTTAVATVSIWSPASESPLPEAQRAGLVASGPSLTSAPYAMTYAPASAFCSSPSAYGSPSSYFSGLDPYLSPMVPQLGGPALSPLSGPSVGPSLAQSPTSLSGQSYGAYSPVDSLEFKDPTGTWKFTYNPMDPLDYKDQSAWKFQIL
# HSF1, sequence (Q00613 whole entry): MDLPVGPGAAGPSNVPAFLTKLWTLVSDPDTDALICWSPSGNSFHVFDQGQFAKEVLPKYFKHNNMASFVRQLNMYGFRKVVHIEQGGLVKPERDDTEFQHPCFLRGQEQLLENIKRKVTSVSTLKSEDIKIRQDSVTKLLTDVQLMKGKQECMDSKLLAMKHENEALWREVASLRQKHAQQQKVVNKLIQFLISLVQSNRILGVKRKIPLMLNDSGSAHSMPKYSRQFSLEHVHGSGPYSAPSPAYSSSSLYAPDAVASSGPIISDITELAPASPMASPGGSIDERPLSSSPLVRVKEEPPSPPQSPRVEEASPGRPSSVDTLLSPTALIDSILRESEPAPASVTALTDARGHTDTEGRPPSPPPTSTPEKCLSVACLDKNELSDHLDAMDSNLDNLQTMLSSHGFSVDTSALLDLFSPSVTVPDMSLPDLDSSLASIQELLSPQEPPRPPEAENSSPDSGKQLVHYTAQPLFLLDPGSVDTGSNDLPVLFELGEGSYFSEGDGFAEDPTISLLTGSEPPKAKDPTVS
# ETV1, sequence (P50549 whole entry): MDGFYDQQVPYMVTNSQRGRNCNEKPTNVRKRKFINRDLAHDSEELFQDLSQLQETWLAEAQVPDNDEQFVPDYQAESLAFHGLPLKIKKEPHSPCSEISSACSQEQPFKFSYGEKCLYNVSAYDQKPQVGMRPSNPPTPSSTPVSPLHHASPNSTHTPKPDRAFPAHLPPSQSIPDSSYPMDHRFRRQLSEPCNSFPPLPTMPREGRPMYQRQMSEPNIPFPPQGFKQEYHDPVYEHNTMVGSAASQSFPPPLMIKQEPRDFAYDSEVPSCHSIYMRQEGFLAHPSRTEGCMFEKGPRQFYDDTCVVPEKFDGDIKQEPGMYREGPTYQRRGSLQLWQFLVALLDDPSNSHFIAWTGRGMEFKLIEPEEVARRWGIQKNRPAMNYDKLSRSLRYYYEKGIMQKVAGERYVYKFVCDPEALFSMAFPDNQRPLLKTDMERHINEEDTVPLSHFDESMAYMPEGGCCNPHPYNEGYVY
# ETV5, sequence (P41161 whole entry): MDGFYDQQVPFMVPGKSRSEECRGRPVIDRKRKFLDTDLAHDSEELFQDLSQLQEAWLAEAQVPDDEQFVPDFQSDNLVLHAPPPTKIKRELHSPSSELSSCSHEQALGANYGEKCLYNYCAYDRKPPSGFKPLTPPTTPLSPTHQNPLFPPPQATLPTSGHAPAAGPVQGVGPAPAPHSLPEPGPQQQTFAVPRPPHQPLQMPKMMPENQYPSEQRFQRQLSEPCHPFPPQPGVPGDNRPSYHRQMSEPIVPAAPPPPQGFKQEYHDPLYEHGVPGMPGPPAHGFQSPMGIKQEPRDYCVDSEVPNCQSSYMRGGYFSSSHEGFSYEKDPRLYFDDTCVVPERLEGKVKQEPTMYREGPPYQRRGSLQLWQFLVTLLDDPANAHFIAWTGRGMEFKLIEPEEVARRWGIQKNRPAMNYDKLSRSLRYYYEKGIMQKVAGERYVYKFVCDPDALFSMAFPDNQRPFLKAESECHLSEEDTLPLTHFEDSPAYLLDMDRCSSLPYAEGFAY
# ELF4, sequence (Q99607 whole entry): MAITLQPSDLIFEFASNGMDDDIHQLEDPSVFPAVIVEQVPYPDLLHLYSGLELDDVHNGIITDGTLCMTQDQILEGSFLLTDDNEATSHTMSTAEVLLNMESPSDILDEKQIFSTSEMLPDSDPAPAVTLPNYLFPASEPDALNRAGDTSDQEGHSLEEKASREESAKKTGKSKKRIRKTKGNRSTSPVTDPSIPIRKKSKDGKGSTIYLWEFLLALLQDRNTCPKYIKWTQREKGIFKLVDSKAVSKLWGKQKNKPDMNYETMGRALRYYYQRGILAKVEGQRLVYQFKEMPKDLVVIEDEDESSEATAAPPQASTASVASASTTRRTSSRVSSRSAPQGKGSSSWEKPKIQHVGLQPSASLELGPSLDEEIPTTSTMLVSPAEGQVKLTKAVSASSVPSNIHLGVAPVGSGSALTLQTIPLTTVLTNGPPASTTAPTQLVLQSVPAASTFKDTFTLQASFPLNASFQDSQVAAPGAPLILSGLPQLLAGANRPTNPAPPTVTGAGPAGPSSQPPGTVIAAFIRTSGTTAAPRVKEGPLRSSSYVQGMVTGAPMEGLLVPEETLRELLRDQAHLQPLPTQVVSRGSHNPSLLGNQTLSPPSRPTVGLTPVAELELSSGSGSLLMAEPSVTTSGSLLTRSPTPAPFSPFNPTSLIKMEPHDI
sequence,measurement,setting,value
CACGAT,binding signal,[1],"1.23 fold enrichment (6-mer frequency, TF over GST control)"
same,binding signal,[2],"1.26 fold enrichment (6-mer frequency, TF over GST control)"
same,binding signal,[3],"1.27 fold enrichment (6-mer frequency, TF over GST control)"
same,binding signal,[4],"1.55 fold enrichment (6-mer frequency, TF over GST control)"
same,binding signal,[5],"1.34 fold enrichment (6-mer frequency, TF over GST control)"
same,binding signal,[6],"1.24 fold enrichment (6-mer frequency, TF over GST control)"
same,binding signal,[7],"1.17 fold enrichment (6-mer frequency, TF over GST control)"
same,binding signal,[8],"1.36 fold enrichment (6-mer frequency, TF over GST control)"
same,binding signal,[9],"1.39 fold enrichment (6-mer frequency, TF over GST control)"
same,binding signal,[10],"1.28 fold enrichment (6-mer frequency, TF over GST control)"
